tim23-1 inh: growth inhibitors of tim23-1 mutant yeast, primary screen, luminescence, uHTS; S. cerevisiae tim23-1 growth, BacTiter-Glo luminescence, 24 h; inhibition, % at 20 µM; 1.3% of 330,000 active;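 active = growth inhibition of the mutant yeast at or above 50%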;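 also: temperature-sensitive mutant grown at 25 °C; plate controls were DMSO-treated mutant yeast for no effect and medium wells lacking yeast for full effect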
CR mimetic SO: reduction of superoxide in aged yeast, primary screen, HTS | S. cerevisiae aged cells, superoxide DHE fluorescence; active compounds read low | 0.18% of 330,000 active | superoxide response (% of plate mean), % at 10 µM;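 active = superoxide response under a set limit, about three screen SD below normal, cut at about 65% in these data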;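 also: yeast aged for seven days with compound at 30 °C before DHE staining; 100% = average MFI of all compound-treated wells on the plate with controls excluded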
tim10-1 inh: growth inhibitors of tim10-1 mutant yeast, primary screen, luminescence, uHTS | 2.2% of 330,000 active | S. cerevisiae tim10-1 ts strain growth, BacTiter-Glo, 24 h | inhibition, % at 20 µM;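 active = inhibition of at least 40%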;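 also: mutant grown at 25 °C; 0% = DMSO wells with yeast and 100% = wells holding no yeast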
NLRP3 yeast inh: NALP3 inflammasome inhibitors in reconstituted yeast, primary screen, luminescence, uHTS. AID 2825, 2010. Yeast reconstituted NLRP3/ASC/caspase-1, beta-gal luminescence, 24 h. 0.39% of 330,000 active. inhibition, % at 10 µM;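 active = inhibition of 50% or more; inactive = inhibition below 50%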;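 also: plate controls were induced DMSO wells for no effect and uninduced yeast grown without galactose for full effect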
TIM10 inh: growth inhibitors of isogenic TIM10 control yeast, primary screen, counter-screen for tim10-1 yeast inhibitor project, luminescence, uHTS | S. cerevisiae TIM10 strain growth, BacTiter-Glo luminescence, 24 h | inhibition, % at 10 µM | 1.4% of 330,000 active | AID 463195, 2010;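 active = inhibition of 40% or more at the single tested concentration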;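 also: wild-type TIM10 isogenic control strain grown at permissive 25 °C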
tim10-1 conf: growth inhibitors of tim10-1 mutant yeast, confirmation, single concentration, luminescence, S. cerevisiae; shares compounds with tim10-1 inh; S. cerevisiae tim10-1 ts strain growth, BacTiter-Glo, 24 h; inhibition, % at 20 µM; 56% of 7,400 active; AID 463213, 2010;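 active = inhibition of yeast growth at or above a set limit in either of two repeat tests at 20 µM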;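 also: tim10-1 mutant grown at permissive 25 °C to find synthetic lethal compounds; 0% = DMSO yeast wells and 100% = medium wells without yeast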
TIM10 conf: growth inhibitors of wild-type TIM10 yeast, confirmation, counter-screen for tim10-1 synthetic lethality project, single concentration, luminescence, S. cerevisiae. inhibition, % at 10 µM. AID 463215, 2010. 63% of 4,600 active. S. cerevisiae tim10 strain growth, BacTiter-Glo luminescence, 24 h. shares compounds with TIM10 inh;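 active = inhibition of yeast growth at or above a set limit in either of two replicates at 10 µM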;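 also: this counterscreen used the strain with wild-type TIM10; 0% = yeast with DMSO and 100% = medium wells lacking yeast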
Starred values were filed as active, the others as inactive; · = no result given. Rows were chosen to be rich in hits. Some 3.8% of all compounds tested hit in one or more screens of this group.

SMILES	tim23-1 inh	CR mimetic SO	tim10-1 inh	NLRP3 yeast inh	TIM10 inh	tim10-1 conf	TIM10 conf
Cc1nc2ccccc2n1/N=C/c1ccc([N+](=O)[O-])o1	27	94	74*	4	78*	72*	88*
Cc1cc(C)c2c(=O)n(CC(=O)Nc3ccc(Cl)cc3)sc2n1	18	96	91*	21	86*	93*	96*
COc1ccc(C(C)(C)C)cc1NC(=O)COC(=O)c1ccc([N+](=O)[O-])o1	-84	103	53*	10	40	3	92*
CCCNCC1C(Oc2ccc(Cl)cc2)C(=O)N1c1ccccc1C (configuration not stated)	15	99	15	9	17	·	·
N/C(=N\OC(=O)CC1CCCCC1)c1cccc([N+](=O)[O-])c1	38	101	56*	6	46*	65*	36*
O=C(Nc1cccc(NC(=O)c2ccc([N+](=O)[O-])o2)c1)c1ccco1	11	99	72*	7	67*	66*	67*
CC1CCC2(CC1)NC(=O)N(CC(=O)Nc1cccnc1Cl)C2=O (configuration not stated)	1	76	-6	14	-2	·	·
C=CCNc1nnc(SC2CC(=O)N(c3ccc(OCCC)cc3)C2=O)s1 (configuration not stated)	46	85	63*	19	68*	74*	69*
CCc1ccc(C(=O)CN(C#N)c2nc(C)cc(C)n2)cc1	35	105	42*	9	48*	15	-36
COc1ccc(N(C(=O)c2cccnc2)S(=O)(=O)c2ccc(F)cc2)cc1	0	92	11	-2	-4	·	·
CC(C)(C)c1cc(OC(=O)c2ccccc2F)ccc1O	36	103	45*	4	48*	24	43*
Cc1ccc(C(=O)N2CCN(c3ccc(C(F)(F)F)cn3)CC2)cc1	14	99	20	17	22	·	·
Fc1ccc(-c2nnsc2Sc2ccccn2)cc1	5	75	-3	14	-21	·	·
O=C(O)CCC(=O)Nc1ccccc1Oc1ccccc1	6	95	4	14	11	·	·
Cc1ccccc1-c1nc(CS(=O)(=O)CC(=O)NC2CC2)c(C)o1	-5	97	-5	20	-7	·	·
O=C(Cn1cc(C(F)(F)F)ccc1=O)OCC(=O)c1ccc[nH]1	10	91	9	1	-2	·	·
Cc1ccc(Nc2cc(C)nc(-c3ccccc3O)n2)cc1	40	91	58*	9	53*	59*	48*
CCn1cc(/C=C(\NC(=O)c2cc(OC)c(OC)c(OC)c2)C(=O)NCCCN2CCOCC2)c2ccccc21	9	137	20	0	4	·	·
COc1ccc(-c2[nH]ncc2/C=N\NC(=O)c2ccc(Br)o2)cc1OC	0	103	-1	4	-2	·	·
Cc1ccc(Oc2nnc(-c3cccs3)c3ccccc23)cc1C	42	111	46*	16	46*	20	13
CC(C)COC(=O)c1ccc2c(c1O)C(=O)c1ccccc1C2=O	49	107	58*	48	47*	42*	40*
N/C(Cc1ccc(Cl)cc1Cl)=N\OC(=O)Cc1cccs1	28	93	48*	11	49*	38*	8
Cc1c(/C=N/NC(=O)c2sc3ccccc3c2Cl)cnn1C	11	125	53*	5	43*	34*	50*
CC(C)(C)c1cc(C(=O)NNc2cc(C(F)(F)F)ccc2Cl)n(Cc2ccccc2)n1	14	92	20	9	15	·	·
CCCN(CC(=O)Nc1ccccc1C)C(=O)c1ccc2ccccc2n1	12	95	19	16	-7	·	·
SMILES	tim23-1 inh	CR mimetic SO	tim10-1 inh	NLRP3 yeast inh	TIM10 inh	tim10-1 conf	TIM10 conf
CCc1cccc(CC)c1NC(=S)NCCc1c(C)[nH]c2ccc(C)cc12	46	94	45*	12	46*	42*	46*
COc1ccc(C(=O)Sc2nncc3ccccc23)cc1	48	94	45*	-25	42*	18	41*
CCCc1[nH]nc2c1C(c1cn[nH]c1-c1ccc(F)cc1)C(C#N)=C(N)O2 (configuration not stated)	44	100	44*	-11	41*	48*	34*
Cc1cc(NC(=O)c2ccccc2Oc2ccccc2)no1	33	107	44*	-14	39	31*	·
CN(C)C(CNC(=S)Nc1cccc(Cl)c1)c1ccccc1 (configuration not stated)	18	88	8	15	12	·	·
COc1ccc(OC)c2sc(N3CCCCC3)nc12	26	100	43*	23	21	25	·
Cc1ccnc(N2CCC(C(=O)Nc3cccc(C(F)(F)F)c3)CC2)n1	47	98	52*	13	42*	48*	30*
COc1cc2c(cc1NS(=O)(=O)N1CCCCC1)oc1ccccc12	39	90	41*	-13	44*	37*	35*
Cc1nc(Nc2ccccc2)sc1-c1ccccc1	49	102	54*	18	63*	54*	-32
O=C(Cc1ccc(NS(=O)(=O)c2cccc(C(F)(F)F)c2)cc1)NCCN1CCOCC1	9	92	7	6	-6	·	·
O=C1N/C(=C\c2ccc(O)cc2)C(=O)c2ccccc21	40	121	55*	7	48*	42*	36*
CC(=O)NC(CC(=O)Oc1ccc(C)cc1Br)c1ccccc1 (configuration not stated)	20	116	23	-4	8	·	·
Cc1cc(NC(=O)CSc2nnc(C3COc4ccccc4O3)n2N)no1 (configuration not stated)	15	92	-14	-1	-3	·	·
NN/C(=C\[N+](=O)[O-])Nc1ccc(Cl)cc1	1	79	26	5	14	·	·
CCOC(=O)C1CCN(C(=O)c2sc3nc(-c4ccccc4)cn3c2C)CC1	41	91	66*	0	57*	60*	52*
CC(C)(C)C(=O)NNC(=O)COc1ccc2ccccc2c1Br	17	102	-6	10	8	·	·
O=C(CSc1nccc(=O)[nH]1)Nc1ccc(Br)c(Cl)c1	0	78	-5	-10	3	·	·
COc1ccccc1CCC(=O)NNC(=O)c1cccs1	13	79	15	2	-4	·	·

Source: PubChem BioAssay (several laboratories)
